Test [1] can be described thus: qHTS assay to identify small molecule that activate the aryl hydrocarbon receptor (AhR) signaling pathway - cell viability counter screen (AID 743086).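 Note: HepG2 liver cells carrying the AhR DRE luciferase reporter; series mostly up to about 70 µM; nearly all actives have a fitted effect of over 45% in size.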 An outline of the steps:
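HepG2-AhR-luc (HG2L7.5c1) cells, 4000/well, treated 24 h at 37 C with compound; viability measured as CellTiter-Fluor fluorescence after 30 min in the same wells as the luciferase read.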

Test [2] is described as follows: qHTS assay to identify small molecule antagonists of the peroxisome proliferator-activated receptor gamma (PPARg) signaling pathway - cell viability counter screen (AID 743194). Note: nearly all actives have a fitted effect of over 55% in size. To be noted: Potency: co-treated with 50 nM rosiglitazone. An outline of the steps:
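Cytotoxicity counter screen in PPARg-bla HEK293H cells, same wells as reporter assay. Compounds plus 50 nM rosiglitazone (final) for 17 h at 37 C, then viability read by CellTiter-Glo luminescence.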

The nature of test [3]: qHTS assay for small molecule agonists of the antioxidant response element (ARE) signaling pathway (AID 743202; active = well fitted activation curve with a large enough effect in the signal ratio in the repeat runs, not every such curve was filed as active; the % refers to the signal ratio). The gist of the method: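 Agonist mode reporter screen: HepG2 cells with ARE-controlled beta-lactamase are incubated with test compounds for 16 h at 37 C, and beta-lactamase activity is measured as fluorescence of cleaved B/G FRET substrate.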
Test [4] in a line: qHTS assay for small molecule agonists of the antioxidant response element (ARE) signaling pathway - cell viability counter screen (AID 743203; calls by dose curve; note: nearly all actives have a fitted effect of over 55% in size; note: potency is the fitted concentration of half-maximal effect). An outline of the steps:
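CellSensor ARE-bla HepG2 cells, 2,000 per well, rested 5 hrs at 37C/5% CO2, then exposed to compound in DMSO for 16 hrs; viability read as CellTiter-Glo luminescence after 30 min at room temperature, in the reporter wells.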

The nature of test [5]: qHTS assay for small molecule activators of the heat shock response signaling pathway - cell viability counter screen (AID 743209). Note: nearly all actives have a fitted effect of over 50% in size. Note: potency is the fitted concentration of half-maximal effect. An outline of the steps: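 CellSensor HSE-bla HeLa cells, plated overnight at 37 C/5% CO2, were exposed to compounds in DMSO for 5 h at 37 C. Viability was then read in the same wells by CellTiter-Glo luminescence after 30 min at room temperature.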

The nature of test [6]: qHTS assay for small molecule activators of the heat shock response signaling pathway (AID 743210; active = well fitted activation curve with a large enough effect in the signal ratio in the repeat runs, with a control signal flat, not every such curve was filed as active; the % refers to the signal ratio;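 note: HeLa cells with beta-lactamase reporter driven by heat shock elements; series mostly up to about 63 µM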). An outline of the steps: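 Quantitative high-throughput format using an engineered HeLa line in which heat shock response elements drive beta-lactamase; after 5 h with compound, cells received a B/G FRET substrate and fluorescence was read.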
A short description of test [7]: qHTS assay to identify small molecule agonists of the peroxisome proliferator-activated receptor delta (PPARd) signaling pathway - cell viability counter screen (AID 743211). Note: nearly all actives have a fitted effect of over 55% in size. Note: potency is the fitted concentration of half-maximal effect. The gist of the method: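 Multiplexed format: after the 2 h room-temperature LiveBLAzer B/G FRET step, CellTiter-Glo was added to the same wells. Luminescence after 30 min gave cell viability; compound exposure was 17 h at 37C.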

The nature of test [8]: qHTS assay to identify small molecule antagonists of the peroxisome proliferator-activated receptor delta (PPARd) signaling pathway - cell viability counter screen (AID 743213). Note: nearly all actives have a fitted effect of over 50% in size. Note: potency is the fitted concentration of half-maximal effect. The gist of the method: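 Luminescence from CellTiter-Glo, added after the bla read and incubated 30 min at room temperature, gives viability of HEK293H PPARd-bla cells exposed to compounds for 17 h at 37 C with 300 nM L165041.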

Test [9] is described as follows: qHTS assay to identify small molecule agonists of the farnesoid-X-receptor (FXR) signaling pathway - cell viability counter screen (AID 743218). Note: nearly all actives have a fitted effect of over 45% in size. Note: potency is the fitted concentration of half-maximal effect. The gist of the method: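 FXR-UAS-bla HEK 293T cells, plated 5 h at 37 C, were exposed to compounds for 16 h at 37 C. CellTiter-Glo was then added to the same wells as the bla readout; luminescence read after 30 min at room temperature.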

A short description of test [10]: qHTS assay to identify small molecule antagonists of the farnesoid-X-receptor (FXR) signaling pathway - cell viability counter screen (AID 743221; active = well fitted cell-killing curve with a large enough effect in the repeat runs, not every such curve was filed as active; note: nearly all actives have a fitted effect of over 50% in size; note: potency is the fitted concentration of half-maximal effect). The gist of the method: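 CellTiter-Glo, 30 min RT, luminescence; same wells as the LiveBLAzer FRET read. Cells: FXR-UAS-bla HEK 293T. Treatment: compound with chenodeoxycholic acid 50 uM final, 16 h at 37 C.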
The target in test [11] is Vitamin D3 receptor (Homo sapiens) (UniProt P11473). Kind of test: qHTS assay to identify small molecule agonists of the vitamin D receptor (VDR) signaling pathway (AID 743222; calls by dose curve). An outline of the steps:
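VDR-bla cells were plated 4 h at 37C/5% CO2, then exposed to compounds in DMSO for 16 h. After LiveBLAzer B/G FRET substrate addition and 2 h at room temperature, beta-lactamase reporter fluorescence was read.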

For test [12], the target named is Peroxisome proliferator-activated receptor delta (Homo sapiens) (UniProt Q03181). Kind of test: qHTS assay to identify small molecule antagonists of the peroxisome proliferator-activated receptor delta (PPARd) signaling pathway (AID 743215; active = well fitted inhibition curve with a large enough effect in the signal ratio in the repeat runs, not every such curve was filed as active; the % refers to the signal ratio;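 note: cells stimulated with agonist L165041 at 300 nM final during compound exposure; series mostly up to about 62 µM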). The gist of the method:
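PPARd UAS-bla HEK293H cells were pre-incubated 5 h at 37 C, then given test compounds in DMSO plus agonist L165041 (300 nM final). After 17 h at 37 C, beta-lactamase FRET substrate was added; fluorescence read after 2 h at room temperature.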

Test [13] deals with Vitamin D3 receptor (Homo sapiens) (UniProt P11473). Kind of test: qHTS assay to identify small molecule antagonists of the vitamin D receptor (VDR) signaling pathway (AID 743223; active = well fitted inhibition curve with a large enough effect in the signal ratio in the repeat runs, not every such curve was filed as active; the % refers to the signal ratio). The gist of the method: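 After VDR-bla cells are plated and left 4 h at 37C, DMSO-dissolved compounds and 3 nM (final) calcitriol agonist are added. Incubation continues 16 h at 37C; FRET beta-lactamase substrate then develops 2 h at room temperature.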
Vitamin D3 receptor (Homo sapiens), sequence (P11473 whole entry, looked up): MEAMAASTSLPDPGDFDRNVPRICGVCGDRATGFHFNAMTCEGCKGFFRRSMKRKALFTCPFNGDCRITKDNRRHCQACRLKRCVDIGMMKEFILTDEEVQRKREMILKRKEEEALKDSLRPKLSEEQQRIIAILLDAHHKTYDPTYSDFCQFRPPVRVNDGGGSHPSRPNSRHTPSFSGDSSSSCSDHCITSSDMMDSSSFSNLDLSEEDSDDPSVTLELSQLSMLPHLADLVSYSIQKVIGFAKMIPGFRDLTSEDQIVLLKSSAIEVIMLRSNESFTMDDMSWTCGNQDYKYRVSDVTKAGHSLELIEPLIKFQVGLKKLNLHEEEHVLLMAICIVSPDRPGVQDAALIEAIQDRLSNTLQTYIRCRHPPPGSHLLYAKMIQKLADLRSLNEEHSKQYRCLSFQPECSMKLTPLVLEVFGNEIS

Test [14] is described as follows: qHTS assay to identify aromatase inhibitors - cell viability counter screen (AID 743084).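 Note: cells stimulated with testosterone during compound exposure; nearly all actives have a fitted effect of over 55% in size.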 Note: potency is the fitted concentration of half-maximal effect.
Test [15] has as its target Peroxisome proliferator-activated receptor delta (Homo sapiens) (UniProt Q03181). The test can be described thus: qHTS assay to identify small molecule agonists of the peroxisome proliferator-activated receptor delta (PPARd) signaling pathway (AID 743212; calls by dose curve). An outline of the steps: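 Quantitative high-throughput agonist screen in a HEK293H beta-lactamase reporter line under UAS control. Compounds in DMSO, at 37 C. Fluorescence read after 2 h with FRET substrate at room temperature.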

Test [16] addresses Bile acid receptor (Homo sapiens) (UniProt Q96RI1). Kind of test: qHTS assay to identify small molecule agonists of the farnesoid-X-receptor (FXR) signaling pathway (AID 743220; active = well fitted activation curve with a large enough effect in the signal ratio in the repeat runs, not every such curve was filed as active; the % refers to the signal ratio). An outline of the steps: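 Beta-lactamase reporter under UAS control in GeneBLAzer FXR HEK 293T cells (5000/well) measured with LiveBLAzer FRET substrate after 2 h at room temperature. Compound exposure lasted 16 h at 37C.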

The target of test [17] is Aryl hydrocarbon receptor (Homo sapiens) (UniProt P35869). Kind of test: qHTS assay to identify small molecule that activate the aryl hydrocarbon receptor (AhR) signaling pathway (AID 743085).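 Note: HG2L7.5c1 human HepG2 liver cells with stably integrated DRE-driven firefly reporter; series mostly up to about 70 µM; nearly all actives have a fitted effect of over 15% in size.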 The gist of the method:
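Reporter assay in engineered HepG2 line HG2L7.5c1, whose plasmid carries twenty dioxin responsive elements upstream of firefly luciferase. Treatment lasted 24 h at 37C; ONE-Glo luminescence gauged induction.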

Test [18] deals with Peroxisome proliferator-activated receptor gamma (Homo sapiens) (UniProt P37231). The test can be described thus: qHTS assay to identify small molecule agonists of the peroxisome proliferator-activated receptor gamma (PPARg) signaling pathway (AID 743094; active = well fitted activation curve with a large enough effect in the signal ratio in the repeat runs, not every such curve was filed as active; the % refers to the signal ratio). An outline of the steps: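 GeneBLAzer PPARg UAS-bla HEK293H cells carrying a stably integrated beta-lactamase reporter were pre-incubated 5 h at 37C, then exposed to compounds in DMSO for 17 h at 37C; LiveBLAzer B/G FRET substrate was added for 1 h at room temperature and fluorescence read.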
Peroxisome proliferator-activated receptor gamma (Homo sapiens), sequence (P37231 whole entry, looked up): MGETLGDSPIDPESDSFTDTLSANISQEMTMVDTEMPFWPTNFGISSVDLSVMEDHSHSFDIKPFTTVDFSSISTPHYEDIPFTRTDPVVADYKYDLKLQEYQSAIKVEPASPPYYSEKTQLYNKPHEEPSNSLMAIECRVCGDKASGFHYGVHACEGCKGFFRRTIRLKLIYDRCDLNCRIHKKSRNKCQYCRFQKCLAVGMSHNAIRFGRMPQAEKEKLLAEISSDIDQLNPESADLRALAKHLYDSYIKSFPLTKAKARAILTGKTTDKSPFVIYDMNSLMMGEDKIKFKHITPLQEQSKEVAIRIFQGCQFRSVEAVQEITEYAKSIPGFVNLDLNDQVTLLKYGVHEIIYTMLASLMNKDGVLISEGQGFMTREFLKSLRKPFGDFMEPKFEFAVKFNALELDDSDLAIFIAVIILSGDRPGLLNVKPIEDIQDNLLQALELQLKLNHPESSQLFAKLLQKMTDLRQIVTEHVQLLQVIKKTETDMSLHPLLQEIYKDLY

Test [19] has the same target. The test can be described thus: qHTS assay to identify small molecule antagonists of the peroxisome proliferator-activated receptor gamma (PPARg) signaling pathway (AID 743191; calls by dose curve; note: series mostly up to about 63 µM; nearly all actives have a fitted effect of over 30% in size). The gist of the method:
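GeneBLAzer PPARg UAS-bla HEK293H cells, 5 h post-plating, exposed to compounds 17 h at 37C. LiveBLAzer B/G FRET substrate added for 1 h at room temperature; beta-lactamase reporter read by fluorescence intensity.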

The target of test [20] is Bile acid receptor (Homo sapiens) (UniProt Q96RI1). Kind of test: qHTS assay to identify small molecule antagonists of the farnesoid-X-receptor (FXR) signaling pathway (AID 743217; active = well fitted inhibition curve with a large enough effect in the signal ratio in the repeat runs, not every such curve was filed as active; the % refers to the signal ratio). The gist of the method:
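FXR-UAS-bla HEK 293T cells pre-incubated 5 h at 37 °C, then exposed to compounds with chenodeoxycholic acid (50 uM final) for 16 h at 37 °C. Beta-lactamase reporter read by LiveBLAzer B/G FRET substrate fluorescence after 2 h at room temperature.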

Among the data in PubChem BioAssay (Tox21) are Potency and outcome values, retold here.

Values joined by “and” are separate entries in the source; they are usually repeats but may differ in a detail not shown here. Equal entries are not always repeated. Inconclusive results are not listed. Where a structure was tested more than once in an assay, its records may differ in their call. Active and inactive are the calls of the source. Unless noted, calls come from the whole dose curve; as a rule, active = well fitted curve in the direction sought with a large enough effect in the repeat runs; inconclusive = weak or mixed curves; inactive = no such curve, though single readings can be large; an effect the other way counts as inactive or inconclusive.

Bile acid receptor (Homo sapiens), sequence (Q96RI1 whole entry, looked up): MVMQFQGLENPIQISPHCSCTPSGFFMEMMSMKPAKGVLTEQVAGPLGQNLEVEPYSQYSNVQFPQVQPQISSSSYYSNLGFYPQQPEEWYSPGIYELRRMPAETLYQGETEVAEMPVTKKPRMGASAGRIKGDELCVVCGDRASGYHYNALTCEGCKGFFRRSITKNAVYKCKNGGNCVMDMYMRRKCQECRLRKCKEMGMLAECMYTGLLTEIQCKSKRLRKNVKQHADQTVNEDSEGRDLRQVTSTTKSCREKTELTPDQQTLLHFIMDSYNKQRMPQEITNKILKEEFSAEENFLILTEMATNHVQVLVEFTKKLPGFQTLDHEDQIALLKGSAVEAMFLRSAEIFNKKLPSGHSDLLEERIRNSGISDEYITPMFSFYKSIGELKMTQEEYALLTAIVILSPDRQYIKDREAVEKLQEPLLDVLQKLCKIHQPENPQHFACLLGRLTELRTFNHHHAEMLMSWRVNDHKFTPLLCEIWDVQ
Peroxisome proliferator-activated receptor delta (Homo sapiens), sequence (Q03181 whole entry, looked up): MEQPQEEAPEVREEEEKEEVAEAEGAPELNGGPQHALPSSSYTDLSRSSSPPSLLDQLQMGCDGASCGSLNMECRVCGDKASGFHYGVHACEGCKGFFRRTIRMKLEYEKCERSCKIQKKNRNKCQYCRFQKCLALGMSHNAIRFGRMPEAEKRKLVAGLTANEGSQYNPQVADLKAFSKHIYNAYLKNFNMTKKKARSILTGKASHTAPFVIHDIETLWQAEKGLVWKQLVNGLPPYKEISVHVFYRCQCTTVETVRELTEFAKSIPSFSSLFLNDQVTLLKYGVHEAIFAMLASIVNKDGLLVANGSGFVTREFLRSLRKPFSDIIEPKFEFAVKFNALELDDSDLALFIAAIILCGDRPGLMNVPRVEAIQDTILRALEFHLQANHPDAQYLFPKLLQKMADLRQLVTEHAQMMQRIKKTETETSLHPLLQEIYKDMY
Aryl hydrocarbon receptor (Homo sapiens), sequence (P35869 whole entry, looked up): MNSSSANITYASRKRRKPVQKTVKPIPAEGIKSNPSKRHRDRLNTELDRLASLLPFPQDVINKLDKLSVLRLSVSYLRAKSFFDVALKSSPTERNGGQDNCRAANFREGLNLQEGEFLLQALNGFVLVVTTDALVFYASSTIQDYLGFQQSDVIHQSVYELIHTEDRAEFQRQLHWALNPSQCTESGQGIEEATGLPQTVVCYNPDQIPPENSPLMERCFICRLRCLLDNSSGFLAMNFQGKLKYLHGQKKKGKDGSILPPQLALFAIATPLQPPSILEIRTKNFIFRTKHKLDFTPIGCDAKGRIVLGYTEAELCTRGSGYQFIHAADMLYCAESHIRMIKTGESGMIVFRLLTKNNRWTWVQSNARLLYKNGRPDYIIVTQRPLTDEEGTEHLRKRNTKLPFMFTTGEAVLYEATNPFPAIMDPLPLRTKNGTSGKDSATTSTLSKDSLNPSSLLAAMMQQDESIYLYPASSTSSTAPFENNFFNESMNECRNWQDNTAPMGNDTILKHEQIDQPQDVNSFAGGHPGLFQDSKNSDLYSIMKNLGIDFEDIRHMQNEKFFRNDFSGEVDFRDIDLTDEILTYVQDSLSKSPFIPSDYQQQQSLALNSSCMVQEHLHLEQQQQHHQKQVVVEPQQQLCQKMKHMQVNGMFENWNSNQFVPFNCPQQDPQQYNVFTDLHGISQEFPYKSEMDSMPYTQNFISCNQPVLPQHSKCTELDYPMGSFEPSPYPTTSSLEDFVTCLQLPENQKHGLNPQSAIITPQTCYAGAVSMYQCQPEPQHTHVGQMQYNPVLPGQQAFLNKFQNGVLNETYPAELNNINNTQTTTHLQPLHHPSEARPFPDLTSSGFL

For the molecule `CC(C)(C)OOC(C)(C)CCC(C)(C)OOC(C)(C)C`, the Potency entry in test [1], in [2], in test [3], in [4], in test [5] and in test [6] was “inactive” in each case. Also, the Potency result in test [7], in test [8], in test [9] and in test [10] was “inactive” each time. Moreover, the molecule was called inactive in [11].
Turning to `Nc1ccccc1C(=O)OCC(O)CO` (stereo not drawn), the Potency result in [2], in test [3], in test [4], in test [5], in test [6] and in test [7] was “inactive” each time. Further, the Potency result in test [8], in test [12], in [10] and in test [13] was “inactive” in each case. Also, the outcome in test [11] was inactive.
For `CC(C)(C)CC(C)(C)c1ccc(O)cc1`, the Potency entry in [14] is “inactive and 30.6 µM (active)”; in [4], 30.6 µM (active) and inactive; in [5], 54.9 µM (active) and 29.8 µM (active); in [7] it was 34.7 µM (active); in test [8], 27.5 µM (active); in test [9] it was 54.8 µM (active) and inactive. The Potency in [10] is 49 µM (active). In addition, the Potency result in test [2] and in test [12] was “inactive” each time. Further, the outcome in test [15], in test [16] and in test [11] was inactive.
For `C=CCc1ccc(OC(=O)Cc2ccccc2)c(OC)c1`, the Potency entry in test [14], in test [2], in test [3], in [4], in [5] and in [6] was “inactive” throughout. In addition, the Potency result in test [7], in [8] and in test [9] was “inactive” throughout. Besides, the outcome in test [15] and in test [11] was inactive.
Turning to `O=S(=O)(Cl)Cl`, the Potency result in test [17], in test [1], in [18], in [19], in test [2] and in test [3] was “inactive” in each case. Also, the Potency entry in test [4], in [6], in test [7], in test [9] and in test [13] was “inactive” each time. The molecule was classed as inactive in [11].
Regarding `CC(C)CCCCCCCOC(=O)c1ccccc1C(=O)OCCCCCCCC(C)C`, the Potency entry in test [14], in test [18], in test [19], in test [4], in test [5] and in [6] was “inactive” throughout. For the same molecule, the Potency entry in test [7], in test [8], in test [20], in [9], in test [10] and in test [13] was “inactive” in each case. For the same molecule, the molecule was called inactive in test [16] and in [11].
On to `C#C[C@]1(O)CC[C@H]2[C@@H]3CCC4=CC(=O)CCC4=C3C=C[C@@]21CC`, for which the Potency result in test [14], in test [1], in test [2], in test [4], in test [5] and in test [6] was “inactive” in each case. Also, the Potency entry in test [7] and in test [8] was “inactive” in each case.
For the molecule `C#CC(O)(C=CCl)CC` (stereo not drawn), the Potency entry in [19], in [2], in test [3], in test [5], in test [6] and in test [7] was “inactive” each time. Further, the Potency result in test [8], in test [12], in [9], in test [10] and in test [13] was “inactive” each time. In addition, the result in test [15], in [16] and in test [11] was inactive.
Take `C[C@@H]1C[C@@H]([C@H](O)CC2CC(=O)NC(=O)C2)C(=O)[C@@H](C)C1`: the Potency result in test [18], in test [2], in test [4], in test [7], in [8] and in test [9] was “inactive” in each case. Besides, the Potency entry in test [10] was “inactive”. Besides, the result in test [16] was inactive.
Consider `Nc1ccccc1C(=O)OCCc1ccccc1`, for which the Potency result in test [14], in test [1], in test [2], in test [4], in test [5] and in [6] was “inactive” each time. The Potency entry in test [7], in test [8], in test [9], in test [10] and in test [13] was “inactive” in each case. The result in [11] was inactive.
